Laboratory results taken from article PMC4336329 (PLoS ONE, 2015).
Screen size: about 310,000 compounds; about 14,000 (4.5%) showed an effect of 50% or more. The effect is printed as a negative number. The full list was thinned out, with strong results kept by preference.
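Also: peak tail current of the secondary pulse compared with the same well before compound.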

What follows are molecules tested against human ether-à-go-go-related gene (hERG) potassium channel (human, UniProt Q12809) (assay: primary screen, population patch clamp on CHO cells stably expressing hERG; higher = less effect of the substance).
Sequence of human ether-à-go-go-related gene (hERG) potassium channel (Q12809 whole entry, looked up): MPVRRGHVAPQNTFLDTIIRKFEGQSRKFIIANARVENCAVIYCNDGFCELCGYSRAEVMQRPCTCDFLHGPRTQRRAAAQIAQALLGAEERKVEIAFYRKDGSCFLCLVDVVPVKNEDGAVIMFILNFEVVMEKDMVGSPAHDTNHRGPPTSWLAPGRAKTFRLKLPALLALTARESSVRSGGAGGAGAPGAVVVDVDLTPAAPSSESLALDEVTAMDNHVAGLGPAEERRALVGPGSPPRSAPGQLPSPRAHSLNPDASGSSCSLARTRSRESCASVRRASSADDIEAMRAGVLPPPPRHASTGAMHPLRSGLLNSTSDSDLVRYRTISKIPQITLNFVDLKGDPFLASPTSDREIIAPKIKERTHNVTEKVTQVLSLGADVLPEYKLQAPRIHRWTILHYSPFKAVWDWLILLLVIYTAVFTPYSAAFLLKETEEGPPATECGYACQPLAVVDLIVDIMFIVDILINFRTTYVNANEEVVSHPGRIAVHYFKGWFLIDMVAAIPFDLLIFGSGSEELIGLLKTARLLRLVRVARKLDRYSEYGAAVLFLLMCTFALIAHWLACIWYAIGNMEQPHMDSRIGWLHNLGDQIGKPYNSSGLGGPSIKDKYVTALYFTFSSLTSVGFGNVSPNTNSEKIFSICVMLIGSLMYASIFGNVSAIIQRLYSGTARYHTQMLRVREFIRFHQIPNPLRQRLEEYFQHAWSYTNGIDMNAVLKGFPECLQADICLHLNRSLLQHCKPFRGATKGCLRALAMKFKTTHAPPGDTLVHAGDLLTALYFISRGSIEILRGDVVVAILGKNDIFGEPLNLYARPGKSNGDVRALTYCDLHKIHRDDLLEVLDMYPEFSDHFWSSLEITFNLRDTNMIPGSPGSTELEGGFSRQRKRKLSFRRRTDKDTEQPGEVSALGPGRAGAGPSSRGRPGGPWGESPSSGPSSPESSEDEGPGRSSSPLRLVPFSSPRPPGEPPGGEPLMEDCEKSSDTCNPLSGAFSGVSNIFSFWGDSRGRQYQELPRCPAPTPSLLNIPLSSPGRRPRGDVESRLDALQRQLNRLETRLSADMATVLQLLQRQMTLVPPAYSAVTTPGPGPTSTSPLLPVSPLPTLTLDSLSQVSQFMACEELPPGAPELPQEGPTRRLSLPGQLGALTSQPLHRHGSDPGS
`CC(C(=O)NCc1ccc2c(c1)OCO2)c1ccc([N+](=O)[O-])cc1` (centres unmarked) was tested, and the “hERG current change (%, negative = inhibition) at 10uM” value was -13.6%.
In the case of `CCN(CC)CCN(Cc1cc2cc(C)ccc2[nH]c1=O)C(=S)Nc1ccccc1`, the “hERG current change (%, negative = inhibition) at 10uM” value is reported as -50.6%.
In the case of `O=C(CN1C(=O)NC(c2ccccc2)(c2ccccc2)C1=O)NCc1ccccc1`, the “hERG current change (%, negative = inhibition) at 10uM” value is reported as -31%.
For `CC(C)(CO)NC(=O)C(Cc1ccccc1)N1C(=O)c2ccccc2C1=O` (centres unmarked), the “hERG current change (%, negative = inhibition) at 10uM” value was 17%.
For `O=C(CNS(=O)(=O)c1ccccc1)NCC(=O)OCc1ccc(C(=O)c2ccccc2)cc1`, the “hERG current change (%, negative = inhibition) at 10uM” value was -61.6%.
In the case of `COc1ccc(OC)c(NC(=O)CCCNC(=O)c2ccc(Cl)cc2)c1`, the “hERG current change (%, negative = inhibition) at 10uM” value is reported as -9.27%.
`C=CCn1cccc(C(=O)Nc2ccc(C)cc2)c1=O` was tested, and the “hERG current change (%, negative = inhibition) at 10uM” value was -7.96%.
With `COc1cccc(COc2ccc(N(C)S(=O)(=O)c3ccccc3)cc2)c1` the “hERG current change (%, negative = inhibition) at 10uM” value was 3.08%.
With `O=S(=O)(c1ccc(OCC(O)CN2CCC(Cc3ccccc3)CC2)cc1)N1CCOCC1` (centres unmarked) the “hERG current change (%, negative = inhibition) at 10uM” value was -44.4%.
With `COc1ccc(S(=O)(=O)N(CC(C)C)C2CCS(=O)(=O)C2)cc1OC` (centres unmarked) the “hERG current change (%, negative = inhibition) at 10uM” value was 4.62%.
With `Cc1ccc(S(=O)(=O)N2CCCCC2)cc1NC(=O)CSc1nncn1-c1ccccc1` the “hERG current change (%, negative = inhibition) at 10uM” value was -35.2%.
In the case of `Cc1csc(-c2coc3cc(O)cc(C)c3c2=O)n1`, the “hERG current change (%, negative = inhibition) at 10uM” value is reported as 2.27%.
`CCCCOc1ccc(Nc2cc(Cl)ccc2C(=O)O)cn1` was tested, and the “hERG current change (%, negative = inhibition) at 10uM” value was 23.5%.
For `CCC1CCCCN1CCCNC(=O)CC1Oc2ccc(C)cc2NC1=O` (centres unmarked), the “hERG current change (%, negative = inhibition) at 10uM” value was -7.95%.
`O=P(C(=Nc1ccc(Cl)cc1)N1CCOCC1)(N1CCOCC1)N1CCOCC1` was tested, and the “hERG current change (%, negative = inhibition) at 10uM” value was -17.6%.
With `CCCc1nc(SCc2cccnc2)c2c(=O)n(C)c(=O)n(C)c2n1` the “hERG current change (%, negative = inhibition) at 10uM” value was -57.3%.
`COc1cccc(OC)c1C(=O)NNS(=O)(=O)c1ccc2ccccc2c1` was tested, and the “hERG current change (%, negative = inhibition) at 10uM” value was -5.2%.
`O=C(NC(=S)Nc1ccc(CN2CCOCC2)cc1)c1cc2ccccc2o1` was tested, and the “hERG current change (%, negative = inhibition) at 10uM” value was 11.7%.
For `Cc1c(Cc2ccccc2)sc(NC(=O)/C=C/c2cccc3ccccc23)c1C(N)=O`, the “hERG current change (%, negative = inhibition) at 10uM” value was 20%.
In the case of `Cc1ccc(C)c(N(C(=O)CCC(=O)Nc2cc(C)on2)C(C(=O)NC2CCCC2)c2ccco2)c1` (centres unmarked), the “hERG current change (%, negative = inhibition) at 10uM” value is reported as 10.2%.
For `Cc1cccc(-n2ncc3c2CCCC3NC(=O)C2CCOCC2)c1C` (centres unmarked), the “hERG current change (%, negative = inhibition) at 10uM” value was 6.59%.
For `CC(NC(=O)C1CCC(=O)N1Cc1ccccc1Cl)c1ccccc1` (centres unmarked), the “hERG current change (%, negative = inhibition) at 10uM” value was 12.8%.
With `Cl.OCCN(CCO)CC(O)CN(c1ccccc1)c1ccccc1` (centres unmarked) the “hERG current change (%, negative = inhibition) at 10uM” value was -14.6%.
`Cc1ccccc1NC(=O)Cn1nnc2sc3c(c2c1=O)CC(C)(C)OC3` was tested, and the “hERG current change (%, negative = inhibition) at 10uM” value was -35.2%.
For `CN(c1ccc(OCC(=O)OCC(=O)Nc2c(F)c(F)c(F)c(F)c2F)cc1)S(=O)(=O)c1ccc(F)cc1`, the “hERG current change (%, negative = inhibition) at 10uM” value was 8.61%.
With `Cc1ccc(C(=O)OCC(=O)NC(=O)NCc2ccccc2)cc1C` the “hERG current change (%, negative = inhibition) at 10uM” value was 7.95%.
In the case of `CSc1ccc(CN2CCC(Oc3cccc(C(=O)N4CCCC4)c3)CC2)cc1`, the “hERG current change (%, negative = inhibition) at 10uM” value is reported as -60.7%.
With `O=C(NC1CCCCC1)C12CC3CC(C1)CC(n1cncn1)(C3)C2` the “hERG current change (%, negative = inhibition) at 10uM” value was 0.934%.
With `O=C1CN(C(=O)CN2CCCCC2)C(c2ccccc2)c2cc(Br)ccc2N1` (centres unmarked) the “hERG current change (%, negative = inhibition) at 10uM” value was -66.5%.
For `CC(C)=CCCC(C)CN1CCC(N2CCC(C(=O)N3CCOCC3)CC2)CC1` (centres unmarked), the “hERG current change (%, negative = inhibition) at 10uM” value was -60.4%.
In the case of `O=C(/C=C/c1ccccc1)N/C(=C/c1ccccc1)C(=O)NCCCO`, the “hERG current change (%, negative = inhibition) at 10uM” value is reported as -7.96%.
For `Cc1ccccc1OCC(O)Cn1c(NCc2ccco2)nc2c1c(=O)n(C)c(=O)n2C` (centres unmarked), the “hERG current change (%, negative = inhibition) at 10uM” value was -52.1%.
With `CCCCNC(=O)c1cc2c(=O)n3cccc(C)c3nc2n(CCN2CCOCC2)c1=N` the “hERG current change (%, negative = inhibition) at 10uM” value was -86%.
For `COc1ccc(C(=O)Cc2ccc(OC)c(OC)c2)c(OC)c1`, the “hERG current change (%, negative = inhibition) at 10uM” value was -0.547%.
For `COc1ccc(N2CCN(C(=O)c3cc(=O)[nH]c4ccccc34)CC2)cc1`, the “hERG current change (%, negative = inhibition) at 10uM” value was -0.412%.
`Cc1cc(C)c2c(CN3CCCCC3C)cc(=O)oc2c1.Cl` (centres unmarked) was tested, and the “hERG current change (%, negative = inhibition) at 10uM” value was 13.9%.
`CCCCOC(=O)Nc1ccc(S(=O)(=O)Nc2ccc([N+](=O)[O-])cc2)cc1` was tested, and the “hERG current change (%, negative = inhibition) at 10uM” value was 9.83%.
For `N#Cc1ccccc1CSc1nc2ncc(Br)cc2[nH]1`, the “hERG current change (%, negative = inhibition) at 10uM” value was 5.22%.
In the case of `Cc1ccccc1NC(=S)N(CCN1CCOCC1)Cc1ccccc1F`, the “hERG current change (%, negative = inhibition) at 10uM” value is reported as 30.1%.
For `Cn1c(NC(=O)C[n+]2cc(-c3ccc(F)cc3)n3c2CCC3)cc(=O)n(C)c1=O.[Cl-]`, the “hERG current change (%, negative = inhibition) at 10uM” value was 1.04%.
In the case of `CCOC(=O)N1CCN(c2nnc(-c3ccc(C)cc3)c3ccccc23)CC1`, the “hERG current change (%, negative = inhibition) at 10uM” value is reported as -70.1%.
In the case of `CC1CCCCN1C(=O)c1cccc(NC2=C(Cl)C(=O)N(Cc3ccccc3)C2=O)c1` (centres unmarked), the “hERG current change (%, negative = inhibition) at 10uM” value is reported as -15.8%.
`COc1ccc(C(=O)CCN2CCCCCC2)cc1.Cl` was tested, and the “hERG current change (%, negative = inhibition) at 10uM” value was -20%.
For `Cc1cccc(N=C2NC(=O)/C(=C/c3cccs3)S2)c1`, the “hERG current change (%, negative = inhibition) at 10uM” value was 11.9%.
